BH1578 lux ind = induces V. cholerae light production without autoinducers; 350,000 tested, 0.16% active; V. cholerae BH1578 lux reporter, luminescence, 6 h; activation, % at 18.7 µM; AID 588436; in the data active = activation mostly above about 9.7%, no sharp cut-off
CCHFV vOTU inh = CCHFV vOTU protease inhibition. Pep-AMC fluorescence. 370,000 tested, 0.55% active. AID 651958. inhibition, % at 11.5 µM; in the data active = inhibition above about 30%
GDH-TPI counter-1 = GDH-TPI coupled enzyme inhibition counter-screen. GDH-TPI coupled enzyme counterscreen, NADH absorbance. inhibition, % at 4.8 µM. 360,000 tested, 1.2% active. AID 588335; in the data active = inhibition above about 30%
FBA Mtb inh = Mtb fructose-bisphosphate aldolase inhibition. purified M. tuberculosis FBA, fluorescence read-out. AID 588726. inhibition, % at 1 µM. P9WQA3. 360,000 tested, 2.3% active
Target sequence (P9WQA3 whole entry, looked up): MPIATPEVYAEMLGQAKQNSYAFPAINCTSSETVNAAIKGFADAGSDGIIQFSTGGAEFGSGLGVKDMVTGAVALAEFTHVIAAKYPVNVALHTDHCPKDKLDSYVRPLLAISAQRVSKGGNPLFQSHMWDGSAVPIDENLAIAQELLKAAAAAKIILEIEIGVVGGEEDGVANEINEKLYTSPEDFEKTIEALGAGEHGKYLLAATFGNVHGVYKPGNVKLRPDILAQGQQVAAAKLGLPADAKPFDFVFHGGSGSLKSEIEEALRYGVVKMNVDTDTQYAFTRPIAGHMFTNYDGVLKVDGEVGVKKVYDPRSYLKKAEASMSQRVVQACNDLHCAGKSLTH
Mtb FBA confirm = confirmation of M. tuberculosis fructose-bisphosphate aldolase inhibitors; AID 651616; purified M. tuberculosis FBA, fluorescence read-out; shares compounds with FBA Mtb inh; 5,600 tested, 78% active; inhibition, % at 1 µM
GDH-TPI counter-2 = counter-screen for M. tuberculosis FBA inhibitors: GDH-TPI coupled enzyme inhibition; shares compounds with FBA Mtb inh; 5,600 tested, 81% active; inhibition, % at 1 µM; AID 652141; GDH-TPI coupled enzyme counterscreen, fluorescence; in the data active = inhibition above about 10%
Each line names hits and unclear results; the compound was inactive in the other large screens (follow-up assays come after a bar, where shown). The list is not random: actives were taken first. Their share in the collection is about 3.9%. Rule as the data show it, unless noted: active = inhibition above about 27%; inactive = the rest.

O=C(CSc1nnc2ccc(-c3ccc(F)cc3)nn12)N1CCCC1	none
CC(=O)NC(c1ccco1)c1cc(Cl)c2ccccc2c1O (stereo not drawn)	FBA Mtb inh 36.7 | Mtb FBA confirm active | GDH-TPI counter-2 active
O=C(N/N=C/c1ccc(OC(=O)c2ccc([N+](=O)[O-])cc2)cc1)c1cccnc1	none
COc1ccc(C2=NN(c3nc(C(=O)O)cs3)C(O)(C(F)(F)F)C2)c(OC)c1 (stereo not drawn)	FBA Mtb inh 52.7 | Mtb FBA confirm 79.0 | GDH-TPI counter-2 60.5
Nc1ccc(-c2nc3ccc(-c4nc5ccccc5o4)cc3[nH]2)cc1	GDH-TPI counter-1 57.4, FBA Mtb inh 84.3 | Mtb FBA confirm 36.4 | GDH-TPI counter-2 24.5
Cc1csc(NC(=O)CSc2nnc(-c3ccoc3C)n2CCc2ccccc2)n1	none
O=C(N/N=C/c1ccc2c(c1)OCO2)C1COc2ccccc2O1 (stereo not drawn)	none
O=C1C2ON(c3ccc(Cl)cc3)C(c3ccco3)C2C(=O)N1c1ccccc1 (stereo not drawn)	none
COC(=O)c1c(NC(=O)COC(=O)CCNS(=O)(=O)c2ccccc2)sc(C)c1C	none
CCN(CC)c1ccc(C(=O)N/N=C(\C)c2cccnc2)cc1	none
CCOC(=O)c1cn(CC(=O)Nc2cccc(Cl)c2)nn1	none
CC(C)(C)C(=O)Nc1ccc2oc(-c3cc(F)c(F)cc3Cl)nc2c1	FBA Mtb inh 52.6 | Mtb FBA confirm 70.2 | GDH-TPI counter-2 47.4
COc1ccc(/C=C(/C(=O)c2cccs2)N2C=CC=CC2=C(C#N)C#N)cc1	none
CCCc1nc2ccc(C)cn2c1Cc1cccc(F)c1	FBA Mtb inh 28.2 (no result: BH1578 lux ind, GDH-TPI counter-1) | Mtb FBA confirm 42.9 | GDH-TPI counter-2 30.8
COc1ccc(OC)c(S(=O)(=O)N2CCC(C(=O)N3CCCC3)CC2)c1	none
COc1ccc(OC)c(/C=N/NC(=O)CCc2ccc(O)c(O)c2)c1	FBA Mtb inh 43 | Mtb FBA confirm 127 | GDH-TPI counter-2 99
Cc1cc(C)c2nc(NCCCNC(=S)NCCCN(C)C)c(C#N)cc2c1	FBA Mtb inh 58 | Mtb FBA confirm 52 | GDH-TPI counter-2 43
CN(C)c1ccc(-c2nc3cc(N)ccc3o2)cc1	GDH-TPI counter-1 49, FBA Mtb inh 36 | Mtb FBA confirm 70 | GDH-TPI counter-2 55
O=C(NN1C(=O)c2ccccc2NC1c1ccco1)c1ccccc1 (stereo not drawn)	none
COc1ccccc1CCn1cnc2c3cc(C)ccc3n(C)c2c1=O	FBA Mtb inh 46.5 | Mtb FBA confirm active | GDH-TPI counter-2 active
COc1ccc(C(CNC(=O)c2cccc(S(=O)(=O)Nc3ccc(F)cc3)c2)N(C)C)cc1 (stereo not drawn)	none
O=C(O)c1ccccc1NCc1cccnc1	none
COc1ccc(N2Cc3ccc(OC)c(OC)c3C2=O)cc1	none
COCCn1nnnc1C(c1ccc(Cl)cc1)N1CCN(C(=O)c2ccco2)CC1 (stereo not drawn)	none
CSc1nc2c(c(=O)[nH]1)C(c1ccccc1)C1=C(CC(C)(C)CC1=O)N2 (stereo not drawn)	FBA Mtb inh 29 | Mtb FBA confirm 68 | GDH-TPI counter-2 45
O=C(NCc1ccccc1Cl)C1=CC=CN2CCS(=O)(=O)N=C12	FBA Mtb inh 36 | Mtb FBA confirm active | GDH-TPI counter-2 active
Cc1ccc(C)c(C(=O)CSc2n[nH]c(C)n2)c1	none
Cc1ccc(-c2cc(-c3ccccc3)cc(-c3ccccc3)[n+]2-c2ccc(C(=O)O)cc2)cc1	FBA Mtb inh 29 | Mtb FBA confirm 49 | GDH-TPI counter-2 46
Cc1ccc(CNc2nc(N)c([N+](=O)[O-])c(NCc3ccccc3)n2)cc1	none
Cc1ccc(C(=O)c2c3ccc(C(F)(F)F)cc3[n+]([O-])n2CCCN)cc1	none
CC(=O)N1CCC2(CC1)CC(=O)c1cc(OCC(=O)N3CCCC3)ccc1O2	FBA Mtb inh 60 | Mtb FBA confirm 48 | GDH-TPI counter-2 45
CCOC(=O)Nc1c2ccccc2nc2ccccc12	FBA Mtb inh 95 | Mtb FBA confirm 114 | GDH-TPI counter-2 77
CC(=O)Nc1cc(-c2ccc(C(=O)N3CCOCC3)cc2)cn2c(-c3ccc(S(C)(=O)=O)cc3)cnc12	FBA Mtb inh 28 | Mtb FBA confirm active | GDH-TPI counter-2 active
CCCCn1c(CCc2ccccc2)nc2cc3[nH]c(=O)c(C(C)C)nc3cc21	FBA Mtb inh 33 | Mtb FBA confirm 61 | GDH-TPI counter-2 50
Cc1cc(OCC(=O)NCC(O)c2ccccc2)c2c3c(c(=O)oc2c1)CCC3 (stereo not drawn)	none
COC(=O)CC1C(=O)NCCN1C(=O)CSc1nc2ccccc2c(=O)n1CC(C)C (stereo not drawn)	none
COc1ccc(-c2nc3ccc(N4CCCC4)cc3c(=O)[nH]2)cc1OC	FBA Mtb inh 27.0 | Mtb FBA confirm inactive | GDH-TPI counter-2 inactive
Cn1c2ccccc2c(=O)c2ccc(NCCc3cccs3)cc21	FBA Mtb inh 109 | Mtb FBA confirm inactive | GDH-TPI counter-2 inactive
CCN(CC)CCNC(=O)Cc1c(C(=O)O)n(CC)c2ccccc12	none
CC1(C(=O)NCc2cccs2)Cc2c(-c3ccc4c(c3)OCO4)ccnc2O1 (stereo not drawn)	FBA Mtb inh 61 | Mtb FBA confirm 53 | GDH-TPI counter-2 32
O=C(c1cccc(S(=O)(=O)N2CCOCC2)c1)N(Cc1ccc(F)cc1)Cc1ccco1	none
Nc1c(-c2ccc(F)cc2)nc2ncccn12	none (no result: BH1578 lux ind, GDH-TPI counter-1, FBA Mtb inh)
O=C(NCc1ccncc1)C(=O)NCC(c1ccco1)N1CCN(c2ccccc2)CC1 (stereo not drawn)	none
CCOc1ccc(CN2CCNC(=O)C2CC(=O)NCCc2nc(C)c3c(n2)CCC3)cc1 (stereo not drawn)	FBA Mtb inh 27.7 | Mtb FBA confirm active | GDH-TPI counter-2 154.0
CC[C@@H](C)[C@H](NC(=O)Cc1c(C)c2cc3c(C)c(C)oc3c(C)c2oc1=O)C(=O)O	none
O=C(COc1ccc2c3c(c(=O)oc2c1)CCCC3)N[C@@H](Cc1ccccc1)C(=O)O	FBA Mtb inh 59 | Mtb FBA confirm inactive | GDH-TPI counter-2 inactive
CCCCNc1c(-c2ccc(SC3CCCCC3)c(OC)c2)nc2ccc(C)cn12	FBA Mtb inh 50 | Mtb FBA confirm active | GDH-TPI counter-2 193
Cc1cc(=O)oc2cc(NC(=O)c3cccc(S(=O)(=O)N(C)C)c3)ccc12	none
CSc1nc(N)c2c3c(sc2n1)CN(C)CC3	FBA Mtb inh 39 | Mtb FBA confirm 48 | GDH-TPI counter-2 34
CC(C)(C)NC(=O)CCN(/N=C/c1ccncc1)C1=NS(=O)(=O)c2ccccc21	none
Cc1cc(C)n2c(Br)c(CN3CC4CC(C3)c3cccc(=O)n3C4)nc2n1 (stereo not drawn)	none
CC1(C)Cc2c(C#N)c(NCC3CCCO3)nc(-c3ccco3)c2CO1 (stereo not drawn)	FBA Mtb inh 29.6 | Mtb FBA confirm active | GDH-TPI counter-2 active
O=C1c2ccccc2NC(c2cccc(O)c2)N1Cc1ccco1 (stereo not drawn)	FBA Mtb inh 60 | Mtb FBA confirm 107 | GDH-TPI counter-2 70
CCOCCCn1cnc2c3cc(F)ccc3n(C)c2c1=O	FBA Mtb inh 31 | Mtb FBA confirm 163 | GDH-TPI counter-2 133
CCCCn1c(N)c(N(CC)C(=O)c2ccc(Cl)c([N+](=O)[O-])c2)c(=O)[nH]c1=O	none
CCOc1ccc2nc(NCCNC(=O)CC)c(C#N)cc2c1	FBA Mtb inh 43 | Mtb FBA confirm 105 | GDH-TPI counter-2 114
CCCCNc1c(-c2ccc(OC)c(SC3CCCCC3)c2)nc2ccc(C)cn12	FBA Mtb inh 36 | Mtb FBA confirm active | GDH-TPI counter-2 161
COc1ccccc1NC(=O)C(=O)c1cn(CC(=O)N2CCOCC2)c2ccccc12	none
NC(=O)c1ccsc1NC(=O)CN1CCN(S(=O)(=O)c2ccccc2C(F)(F)F)CC1	none
O=C(Nc1nccs1)c1sc2ccccc2c1Cl	none
Cc1ccc(CN2CCN(CC(=O)NCc3ccccc3)CC2)cc1	none
CC1=CC(C)C(/C=N/N=C(N)N)C(C)C1 (stereo not drawn)	none

Bioassay records deposited in PubChem BioAssay by several laboratories.
